Experimental data as given in PubChem BioAssay (Tox21).
Where “and” joins values, the source holds several entries; their conditions need not be identical. Identical values can stand only once. Records with an inconclusive call do not appear. The source holds several records for some structures; these can differ, active in one and inactive in another. Calls of active or inactive are those of the source. Unless noted, calls follow the shape of the dose curve; as a rule, active = well fitted curve in the direction sought with a large enough effect in the repeat runs; inconclusive = weak or mixed curves; inactive = no such curve, though single readings can be large; an effect the other way counts as inactive or inconclusive.

Legend:
[1] = qHTS assay to identify small molecule antagonists of the estrogen related receptor (ERR) signaling pathway from Tox21 library - cell viability counter screen (AID 1224834); also: nearly all actives have a fitted effect of over 30% in size; also: potency is read from the fitted curve at half-maximal effect
Method in brief: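 Compounds in DMSO were pinned onto ERR cells that had been incubated for 6 h, and the plates were held at 37 C for 17.5 h. CellTiter-Fluor reagent was then added and fluorescence was measured after 30 min.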

[2] = target: Luciferin 4-monooxygenase (Photinus pyralis) (UniProt P08659); test: qHTS assay to identify small molecule inhibitors of firefly luciferase (AID 1224835); also: nearly all actives have a fitted effect of over 25% in size; also: potency is read from the fitted curve at half-maximal effect
Method in brief: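 Quantitative HTS format; KM concentrations of both substrates. Purified P. pyralis FLuc activity quantified from luminescence images.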

[3] = qHTS assay to identify small molecule agonists of the constitutive androstane receptor (CAR) signaling pathway - cell viability counter screen (AID 1224836); also: nearly all actives have a fitted effect of over 45% in size
Method in brief: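 Cell viability multiplexed with the CAR agonist screen: CellTiter-Fluor fluorescence after 23 hr at 37 C. HepG2-CYP2B6-hCAR cells got compounds at 15 concentrations with PK11195 at 0.75 uM final.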

[4] = qHTS assay to identify small molecule antagonists of the constitutive androstane receptor (CAR) signaling pathway - cell viability counter screen (AID 1224837); also: nearly all actives have a fitted effect of over 45% in size
Method in brief: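 Cells are seeded, rested 4 hr at 37 C/5% CO2, dosed with compound (15-point series) and 50 nM CITCO, incubated a further 23 hr, and then CellTiter-Fluor reagent is added before fluorescence is read. The line is HepG2 with stable hCAR and CYP2B6-2.2kb.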

[5] = target: Nuclear receptor subfamily 1 group I member 3 (Homo sapiens) (UniProt Q14994); test: qHTS assay to identify small molecule antagonists of the constitutive androstane receptor (CAR) signaling pathway (AID 1224838);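 also: HepG2 cells stably expressing hCAR with CYP2B6 luciferase reporter stimulated by CITCO; nearly all actives have a fitted effect of over 40% in size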; also: potency is read from the fitted curve at half-maximal effect
Method in brief: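 Luminescence from a CYP2B6-2.2kb promoter reporter in hCAR-expressing HepG2 cells reflects CAR signaling. Cells received compounds at 15 concentrations and 50 nM CITCO (final), then incubated 24 h at 37 C/5% CO2.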

[6] = target: Nuclear receptor subfamily 1 group I member 3 (Homo sapiens) (UniProt Q14994); test: qHTS assay to identify small molecule agonists of the constitutive androstane receptor (CAR) signaling pathway (AID 1224839); also: nearly all actives have a fitted effect of over 15% in size; also: potency is read from the fitted curve at half-maximal effect;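 as to activation: HepG2 cells stably carrying human CAR and a CYP2B6 luciferase reporter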
Method in brief: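 Luminescent ONE-Glo read-out after 24 hr, 37 C exposure of double-stable HepG2-CYP2B6-hCAR reporter cells to a 15-point compound series, in the presence of 0.75 uM PK11195 (final).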

[7] = qHTS assay to identify small molecule antagonists of the estrogen related receptor signaling pathway with the pleiotropic PPARgamma coactivator (PGC) from Tox21 10K library - cell viability counter screen (AID 1224840; active = well fitted cell-killing curve with a large enough effect in the repeat runs, not every such curve was filed as active; also: nearly all actives have a fitted effect of over 40% in size)
Method in brief: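 Cell viability is measured by CellTiter-Fluor fluorescence in PGC/ERR cells that receive compounds after a 6-hour attachment period and are then incubated 17.5 hours at 37 C.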

[8] = qHTS assay to identify small molecule antagonists of the estrogen related receptor signaling pathway with the pleiotropic PPARgamma coactivator (PGC) from Tox21 10K library (AID 1224841; call rule not given here; also: actives are mostly falling curves and most rising ones were filed inactive; nearly all actives have a fitted effect of over 50% in size)
Method in brief: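 Cells stably carrying the PGC/ERR reporter, seeded at 2,000 per well, received pin-transferred compounds 6 h post-plating. Exposure lasted 18 h at 37 C. Signal: One-Glo luminescence.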

[9] = qHTS assay to identify small molecule antagonists of the estrogen related receptor (ERR) signaling pathway from Tox21 library (AID 1224848); also: nearly all actives have a fitted effect of over 50% in size
Method in brief: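 Tox21 10K compounds in DMSO tested for ERR pathway antagonism in NTP's ERR cell line; 18 h, 37 C exposure; ONE-Glo luminescence.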

[10] = qHTS assay to identify small molecule agonists of the estrogen related receptor (ERR) signaling pathway from Tox21 library (AID 1224849; calls by dose curve; also: nearly all actives have a fitted effect of over 15% in size); conditions: ERR reporter cell line, ONE-Glo luciferase, 18 h
Method in brief: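 Quantitative HTS in agonist format: NTP ERR cell line, compounds transferred in DMSO after 6 h plating, 18 h incubation at 37 C, ONE-Glo luminescence endpoint.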

[11] = qHTS RealTime-Glo MT Cell Viability Assay in HepG2 cells - 24 hour (AID 1224867); also: nearly all actives have a fitted effect of over 50% in size; also: potency is read from the fitted curve at half-maximal effect
Method in brief: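 Viability was tracked continuously by NanoLuc luminescence from prosubstrate reduced by living HepG2 cells, at successive time points over 40 h of compound exposure. Cells with reagent were preincubated 5 h at 37 °C before compound addition.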

[12] = qHTS RealTime-Glo MT Cell Viability Assay in HEK293 cells - 32 hour (AID 1224868); also: nearly all actives have a fitted effect of over 50% in size; also: potency is read from the fitted curve at half-maximal effect
Method in brief: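 Viability tracked continuously by luminescence as live cells reduce a prosubstrate for NanoLuc; HEK293 cells preincubated 5 h, compound-treated at 37 C, and read at 0, 8, 16, 24, 32 and 40 h.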

[13] = A CellTox Green Cytotoxicity Assay to monitor cytotoxicity in HEK293 cells - 0 hour (AID 1224869); also: nearly all actives have a fitted effect of over 50% in size
Method in brief: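 Dead-cell fluorescence measured kinetically: asymmetric cyanine dye, HEK293, 600 cells/well, 5 h settle, 23 nL cpd/DMSO, 37 C, reads 0–40 h every 8 h.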

[14] = qHTS RealTime-Glo MT Cell Viability Assay in HepG2 cells - 40 hour (AID 1224870); also: nearly all actives have a fitted effect of over 50% in size; also: potency is read from the fitted curve at half-maximal effect
Method in brief: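 HepG2 cells mixed with RealTime-Glo MT reagents (NanoLuc plus cell-permeant prosubstrate) were seeded at 600 cells/well, incubated 5 h at 37 C/5% CO2, then pinned with compounds in DMSO; nonlytic luminescence tracked viability during 40 h treatment.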

[15] = qHTS assay to identify small molecule agonists of the estrogen related receptor signaling pathway with the pleiotropic PPARgamma coactivator (PGC) from Tox21 10K library (AID 1224842); also: nearly all actives have a fitted effect of over 15% in size
Method in brief: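 PGC/ERR reporter cells (NTP line) were seeded 2,000 per well, rested 6 h at 37 C/5% CO2, then pin-dosed with compounds in DMSO for 18 h at 37 C; luciferase read by One-Glo luminescence after 30 min at room temperature.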

[16] = target: Thyrotropin receptor (Homo sapiens) (UniProt P16473); test: qHTS assay to identify small molecule agonists of the thyroid stimulating hormone receptor (TSHR) signaling pathway (AID 1224843; calls by dose curve; also: nearly all actives have a fitted effect of over 45% in size)
Method in brief: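 Using 15 concentrations per compound in triplicate, cAMP production was monitored in TSHR-HEK293 cells after 30 min compound incubation at RT; HTRF reagents followed, with fluorescence intensity recorded after 1 h.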

[17] = qHTS assay to identify small molecule agonists of the hypoxia (HIF-1) signaling pathway - cell viability counter screen (AID 1224844; calls by dose curve; also: nearly all actives have a fitted effect of over 50% in size)
Method in brief: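 Viability counter screen: HRE-bla ME-180 cells plated 5 hrs before compound addition, treated 17 hrs at 37C and 5% CO2, then CellTiter-Glo added after the FRET reporter read; luminescence after 30 min.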

[18] = qHTS assay to identify small molecule agonists of H2AX (AID 1224845; active = well fitted activation curve with a large enough effect in the signal ratio in the repeat runs, not every such curve was filed as active; the % refers to the signal ratio)
Method in brief: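 Wild-type CHO-K1 cells plated overnight, then exposed 3 hr at 37C to compounds at 15 concentrations (0.76% DMSO). Lysed, then HTRF anti-pH2AX(S139)-cryptate/anti-H2AX-d2 detection after 24 hr at room temperature; emissions 665 and 620 nm.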

[19] = qHTS assay to identify small molecule agonists of the hypoxia (HIF-1) signaling pathway (AID 1224846; active = well fitted activation curve with a large enough effect in the signal ratio in the repeat runs, not every such curve was filed as active; the % refers to the signal ratio)
Method in brief: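 Agonist mode reporter screen. ME-180 cells stably expressing bla under HRE control received test compounds in DMSO for 17 hrs (37C, 5% CO2), and beta-lactamase activity was then detected with the CCF4-AM FRET substrate.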

[20] = qHTS assay to identify small molecule agonists of H2AX - cell viability counter screen (AID 1224847; calls by dose curve; also: nearly all actives have a fitted effect of over 30% in size; also: potency is read from the fitted curve at half-maximal effect)
Method in brief: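 Counter-screen for viability: CellTiter-Glo ATP luminescence read after 3 h compound treatment (15-point titration, 0.76% DMSO final) of CHO-K1 cells at 37C, with 30 min room-temperature reagent incubation.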

[21] = at 92.4 µM (top of the series) unless noted
% is scaled to controls: 0 for no effect and ±100 for the full control effect.

Sequence of Thyrotropin receptor (Homo sapiens) (P16473 whole entry, looked up): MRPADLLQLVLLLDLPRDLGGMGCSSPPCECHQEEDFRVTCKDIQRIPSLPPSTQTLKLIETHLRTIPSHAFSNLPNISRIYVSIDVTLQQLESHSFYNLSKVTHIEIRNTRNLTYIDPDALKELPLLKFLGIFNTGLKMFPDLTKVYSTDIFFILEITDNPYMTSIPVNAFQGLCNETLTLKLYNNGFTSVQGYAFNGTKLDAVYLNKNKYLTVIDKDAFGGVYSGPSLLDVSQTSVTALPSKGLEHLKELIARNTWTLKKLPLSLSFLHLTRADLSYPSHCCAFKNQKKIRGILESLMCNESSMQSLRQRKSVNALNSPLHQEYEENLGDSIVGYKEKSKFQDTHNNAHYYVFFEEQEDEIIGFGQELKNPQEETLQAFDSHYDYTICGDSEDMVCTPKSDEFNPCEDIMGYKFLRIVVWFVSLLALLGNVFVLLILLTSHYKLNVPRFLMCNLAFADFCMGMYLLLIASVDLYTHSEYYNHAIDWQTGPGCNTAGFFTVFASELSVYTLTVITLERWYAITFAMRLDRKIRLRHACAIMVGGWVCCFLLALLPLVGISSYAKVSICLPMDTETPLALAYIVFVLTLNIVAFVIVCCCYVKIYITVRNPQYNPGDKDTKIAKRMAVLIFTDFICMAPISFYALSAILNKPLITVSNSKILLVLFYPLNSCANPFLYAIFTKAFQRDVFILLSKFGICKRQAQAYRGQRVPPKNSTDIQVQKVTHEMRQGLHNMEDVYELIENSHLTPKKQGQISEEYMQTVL
Sequence of Nuclear receptor subfamily 1 group I member 3 (Homo sapiens) (Q14994 whole entry, looked up): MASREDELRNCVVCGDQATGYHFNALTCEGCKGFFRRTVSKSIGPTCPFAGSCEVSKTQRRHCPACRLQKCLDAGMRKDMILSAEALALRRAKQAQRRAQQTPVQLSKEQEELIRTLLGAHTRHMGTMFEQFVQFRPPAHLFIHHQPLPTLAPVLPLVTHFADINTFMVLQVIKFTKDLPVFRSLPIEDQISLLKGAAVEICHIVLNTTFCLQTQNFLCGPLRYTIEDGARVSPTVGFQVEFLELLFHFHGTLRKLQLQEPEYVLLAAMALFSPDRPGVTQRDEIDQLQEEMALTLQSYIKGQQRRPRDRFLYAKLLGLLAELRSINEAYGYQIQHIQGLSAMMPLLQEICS
Sequence of Luciferin 4-monooxygenase (Photinus pyralis) (P08659 whole entry, looked up): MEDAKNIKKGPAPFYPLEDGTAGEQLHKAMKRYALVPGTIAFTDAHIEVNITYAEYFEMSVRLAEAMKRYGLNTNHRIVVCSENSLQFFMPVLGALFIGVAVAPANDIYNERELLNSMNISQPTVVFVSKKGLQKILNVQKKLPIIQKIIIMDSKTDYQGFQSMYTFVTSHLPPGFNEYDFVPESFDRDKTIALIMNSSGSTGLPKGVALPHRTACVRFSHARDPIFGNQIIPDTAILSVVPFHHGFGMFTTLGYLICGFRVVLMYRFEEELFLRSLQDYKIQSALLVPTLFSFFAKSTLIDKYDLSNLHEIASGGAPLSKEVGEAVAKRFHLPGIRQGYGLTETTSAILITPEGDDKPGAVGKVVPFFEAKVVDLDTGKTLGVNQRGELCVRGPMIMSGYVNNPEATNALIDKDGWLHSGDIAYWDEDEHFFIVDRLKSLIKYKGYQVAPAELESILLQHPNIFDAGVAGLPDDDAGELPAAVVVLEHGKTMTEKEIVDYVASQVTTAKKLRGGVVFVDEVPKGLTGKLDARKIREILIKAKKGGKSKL

COCCOCCO
inactive: Potency [1] | Potency [2] | Potency [3] | Potency [4] | Potency [5] | Potency [6] | Potency [7] | Potency [8] | Potency [9] | Potency [11] | Potency [12] | Potency [13] | Potency [14]
active: activity change, positive = activation [10, 21] 18.2%

CCCCCCCCCCOC(=O)c1ccccc1C(=O)OCCCCCCCCCC
inactive: Potency [1] | Potency [2] | Potency [3] | Potency [4] | Potency [5] | Potency [6] | Potency [7] | Potency [8] | Potency [15] | Potency [16] | Potency [17] | Potency [18] | outcome [19] | Potency [20] | Potency [9] | Potency [11] | Potency [12] | Potency [13] | Potency [14]

CCOC(=O)COc1cc(-c2nn(C)c(OC(F)F)c2Cl)c(F)cc1Cl
inactive: Potency [1] | Potency [2] | Potency [3] | Potency [4] | Potency [5] | Potency [6] | Potency [7] | Potency [8] | Potency [15] | Potency [17] | Potency [18] | outcome [19] | Potency [20] | Potency [9] | Potency [11] | Potency [12] | Potency [13] | Potency [14]

C=CC(=O)OCCCCO
inactive: Potency [1] | Potency [2] | Potency [3] | Potency [4] | Potency [5] | Potency [6] | Potency [7] | Potency [8] | Potency [17] | Potency [20] | Potency [9] | Potency [11] | Potency [12] | Potency [13] | Potency [14]
active: activity change, positive = activation [10, 21] 68.3%

O=C(CCl)c1ccc(Cl)cc1Cl
inactive: Potency [2] | Potency [3] | Potency [4] | Potency [6] | Potency [7] | Potency [15] | Potency [16] | Potency [9] | activity change, positive = activation ([10]; at 42.5 µM (top of the series)) -19% | activity change, positive = activation ([10]; at 92.4 µM (top of the series)) -9.77% | Potency [13]
inactive and 16.9 µM (active): Potency [14]
active: Potency [5] 13.3 µM | Potency [12] 3.01 µM
inactive and 19 µM (active): Potency [11]
inactive and 21.1 µM (active): Potency [1]

c1ccc(CN2CCNCC2)cc1
inactive: Potency [1] | Potency [2] | Potency [3] | Potency [4] | Potency [5] | Potency [6] | Potency [7] | Potency [16] | Potency [17] | Potency [18] | outcome [19] | Potency [11] | Potency [12] | Potency [14]

CC(C)(CCl)C(=O)Cl
inactive: Potency [1] | Potency [2] | Potency [3] | Potency [4] | Potency [5] | Potency [6] | Potency [7] | Potency [16] | Potency [17] | Potency [18] | outcome [19] | Potency [20] | Potency [11] | Potency [12] | Potency [13] | Potency [14]

CCOP(=S)(OCC)Oc1nc(Cl)c(Cl)cc1Cl
active: Potency [6] 27.4 µM and 30.6 µM | Potency [20] 56.8 µM
inactive: Potency [1] | Potency [2] | Potency [3] | Potency [4] | Potency [5] | Potency [7] | Potency [17] | Potency [11] | Potency [13] | Potency [14]
21.9 µM (active) and inactive: Potency [12]

CCOc1ccc(C(C)(C)COCc2cccc(Oc3ccccc3)c2)cc1
active: Potency [6] 6.11 µM
inactive: Potency [1] | Potency [2] | Potency [3] | Potency [4] | Potency [5] | Potency [7] | Potency [17] | Potency [18] | outcome [19] | Potency [20] | Potency [11] | Potency [12] | Potency [13] | Potency [14]

Nc1nc(N)nc(N)n1
inactive: Potency [1] | Potency [2] | Potency [3] | Potency [4] | Potency [5] | Potency [6] | Potency [7] | Potency [16] | Potency [17] | Potency [18] | outcome [19] | Potency [20] | Potency [11] | Potency [12] | Potency [14]

C=CC(=O)OCC(C)C
inactive: Potency [1] | Potency [2] | Potency [3] | Potency [4] | Potency [5] | Potency [6] | Potency [7] | Potency [8] | Potency [16] | Potency [17] | Potency [18] | outcome [19] | Potency [20] | Potency [9] | Potency [11] | Potency [12] | Potency [13] | Potency [14]

C=COC(C)=O
inactive: Potency [1] | Potency [2] | Potency [3] | Potency [4] | Potency [5] | Potency [6] | Potency [7] | Potency [17] | Potency [18] | Potency [20] | Potency [11] | Potency [12] | Potency [13] | Potency [14]

Clc1cccc2ccccc12
inactive: Potency [1] | Potency [2] | Potency [3] | Potency [4] | Potency [5] | Potency [6] | Potency [7] | Potency [16] | Potency [17] | Potency [18] | outcome [19] | Potency [20] | Potency [11] | Potency [12] | Potency [13] | Potency [14]

O=C=Nc1ccc(Cl)cc1
active: Potency [2] 5.64 µM | Potency [6] 6.86 µM
inactive: Potency [1] | Potency [3] | Potency [4] | Potency [5] | Potency [7] | Potency [18] | Potency [20] | Potency [11] | Potency [12] | Potency [14]

C=CC(=O)OC(C)(C)C
inactive: Potency [1] | Potency [2] | Potency [3] | Potency [4] | Potency [5] | Potency [6] | Potency [7] | Potency [16] | Potency [17] | Potency [18] | Potency [20] | Potency [11] | Potency [12] | Potency [13] | Potency [14]
